B1: VH:VL chains; a variant is named by its letters at X, in order (parent)
chain 1: QVQLVQSGAEVKKPGASVKVSCKASGYTFTDYXMHWVRQAPGQGLEWMGXVNPNXXXTTYNQKFEGRVTMTTDTSTSTAYMELRSLRSDDTAVYYCARXNXLDXWGQGTTVTVSS
chain 2: DIQMTQSPSSLSASVGDRVTITCSVSSSVSSIYLHWYQQKPGKAPKLLIYSTSNLASGVPSRFSGSGSGTDFTLTISSLQPEDFATYYCQVYSGYPLTFGGGTKVEIK

The list shows a part of the results. How many sequences the whole screen found active is unknown.

The variants in the assay derive from B1. Description: yeast display scFab, FACS + sequencing. To be noted: with MET. Put shortly: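 For FACS, yeast displaying a heavy-chain CDR mutant scFab library were labelled with 1 nM HGFR-Fc and anti-Myc (PBSB, 1% milk, 3 h, room temperature), and the top 50% antigen-positive cells were gated. Input and round-3 sorted populations were deep sequenced in two replicates. The binding call was positive for sequences occurring in both antigen-positive samples and negative for sequences occurring only in input.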
As for YRTAGSGD, the antigen binding call was “binds”. In the case of YRTAGAGD it was “binds”; in that of YRTAGSSD, “binds”; in that of YRTAGAAD, “binds”. Regarding VATGDDGV, the antigen binding call is listed as “no binding”. As for STAESSSF, the entry is “no binding”; as for DKTGNDVA, “no binding”. As for DRAGDDVY, the antigen binding call is reported as “no binding”. In the case of YTGTSAVA it was “no binding”. As for VKGRADAA, the entry is “no binding”; as for SEGRGDAA, “no binding”; as for SKGRGSAA, “binds”. As for VKGRGSAA, the entry is “binds”; as for SAGRGSAA, “no binding”; as for VAGRGSAA, “no binding”. Consider VRGGGFGD, for which the antigen binding call was “binds”. In the case of VRRANFLD it was “no binding”; in that of VRGGGFGV, “no binding”.

Turning to VEGGGDGD, the antigen binding call was “no binding”. As for AAGRGFLD, the entry is “no binding”; as for VRGRGFLD, “binds”; as for DRGGDDVV, “no binding”. As for DREEGAVY, the entry is “no binding”; as for YRTKGAVY, “binds”; as for YRTRSAVY, “binds”. With SEARSAVY, the antigen binding call is reported as “no binding”. Take YRARSAGY: the antigen binding call is on record as “binds”. As for YRARSAVY, the entry is “binds”; as for SEREADWF, “no binding”; as for VAGTGDWF, “no binding”. For the variant AETKGDGA, the antigen binding call is “no binding”. As for DGGRSAVF, the entry is “no binding”; as for ARRGSDLA, “no binding”; as for DRRGDAVA, “no binding”. On to FREGSAVA, for which the antigen binding call is reported as “no binding”.

On to FRRTDFVA, for which the antigen binding call is reported as “no binding”. As for FRRGDAVA, the entry is “binds”; as for FRRGSALA, “binds”; as for FRRGSAVA, “binds”. In the case of DGGTNDGA it was “no binding”.

For DAAGADWY, the antigen binding call is given as “no binding”. In the case of YRAAGSWS it was “binds”; in that of YRGRSSWS, “binds”; in that of YRARGSWS, “binds”.

As for AAAGGSWS, the antigen binding call is reported as “no binding”. As for DRKGGDWS, the entry is “no binding”; as for YRKGGSWS, “binds”. With VRTEDSWS, the antigen binding call was “no binding”.

As for VAEKGDGA, the antigen binding call is “no binding”. As for YAEGGYGV chain 1 V68I, the entry is “no binding”. With DTTGSDWY, the antigen binding call is reported as “no binding”.

On to VEGGGDVA, for which the antigen binding call is on record as “no binding”. In the case of SEARSDWF, the antigen binding call was “no binding”. As for VAGTGDAA, the entry is “no binding”; as for SATTDSVD, “no binding”; as for YRAEGAWS, “binds”.

For SEARSAWS, the antigen binding call is on record as “no binding”. As for YRARSAWS, the entry is “binds”; as for SEARSSWS, “no binding”. As for VRARGDVS, the entry is “binds”; as for VEKGGDVS, “no binding”. In the case of YRARSSWS it was “binds”. As to VRAGGDVF, the antigen binding call is recorded as “no binding”.

Regarding YRKKTDWS, the antigen binding call was “no binding”. In the case of FAEGDDVA it was “no binding”; in that of ATTGGDGV, “no binding”.

Consider VGGTGSGY, for which the antigen binding call is “no binding”. As for VTEGGDVY, the entry is “no binding”. As for VEKGGDAA, the entry is “no binding”; as for VTERDDAV, “no binding”. In the case of YRARGAVS it was “binds”; in that of VAATADSS, “binds”. Take YRARGSVS: the antigen binding call is listed as “binds”. In the case of YRARGAAS it was “binds”.

As for DAATADSS, the antigen binding call is reported as “no binding”. In the case of YAATADSS it was “no binding”.

With YAEESDGS, the antigen binding call is recorded as “no binding”. In the case of STGEDDVY it was “no binding”; in that of DEEEGSAA, “no binding”. In the case of YKARGAWS it was “binds”; in that of YRARGAWS, “binds”. For YRARGAGS, the antigen binding call is “binds”. As for YEEGTDWY, the entry is “no binding”. With DREEGDGV, the antigen binding call is recorded as “no binding”.

DEAGTAVA: the antigen binding call was “no binding”. As for VKRGSSGD, the entry is “binds”; as for AKGTASGD, “no binding”. VRGRDYGD: the antigen binding call was “no binding”. In the case of VKRRDSGD it was “no binding”; in that of VRAGDSLS, “no binding”. Regarding VRGRSSGS, the antigen binding call is “binds”. For the variant VAGRSFGS, the antigen binding call was “no binding”.

For ARRGGSGS, the antigen binding call was “no binding”. Turning to VERGGFGS, the antigen binding call is given as “no binding”. As for VRGRAAGD, the entry is “binds”.

In the case of VRRGGSGS, the antigen binding call is given as “binds”.

Turning to VRTGAVGD, the antigen binding call is given as “no binding”.

Regarding VEKEGDAD, the antigen binding call is “no binding”.

With VKEKGDWV, the antigen binding call is “no binding”. In the case of DARGGDAA it was “no binding”; in that of VAATASWV, “no binding”; in that of SEARSDGS, “no binding”. With VTGTGDAD, the antigen binding call was “no binding”. For VRERGAGS, the antigen binding call was “binds”. As for VRAGGSGD, the entry is “binds”; as for VRGRSAWS, “binds”. As for VRTEDDWS, the entry is “no binding”; as for DRGRDAWS, “no binding”; as for VRRGGSGD, “binds”. As for VRERGDAS, the entry is “no binding”; as for VRERGDGS, “no binding”; as for SREAADWA, “no binding”. As for SEARSDWA, the antigen binding call was “no binding”.

On to AARADSGY, for which the antigen binding call is “no binding”. As for VAATAAGA, the entry is “no binding”; as for DKTKGDWV, “no binding”.

ARRGSAVS: the antigen binding call is given as “no binding”. In the case of VRAGDDGS it was “no binding”; in that of VRRGSAGD, “binds”. In the case of VRRGSAGS it was “binds”; in that of VRAGADGV, “no binding”; in that of VEGTSSGD, “no binding”. In the case of VTTKSAGD it was “no binding”. VRAGAAGV: the antigen binding call is listed as “no binding”. As for VRRGSSGD, the entry is “binds”. As for VRAGAAGS, the entry is “binds”; as for DKGEGAGV, “no binding”. As for STAESDVA, the entry is “no binding”. VRRETVSD: the antigen binding call is “no binding”. Regarding VRRAADSD, the antigen binding call is “no binding”.

Regarding VRRGSASD, the antigen binding call was “binds”.

Consider YRRGGSGD, for which the antigen binding call is on record as “binds”. Take SAGEGDVF: the antigen binding call is given as “no binding”. In the case of VKEGGSAD it was “no binding”; in that of VKAGASAD, “no binding”. As for FTGRAAAV, the entry is “no binding”; as for DRGRGSAD, “binds”. As for VKGRGSAD, the entry is “binds”. Consider FRGRASAD, for which the antigen binding call is “binds”. As for FKGRGAAV, the entry is “binds”; as for FKGRGFVV, “no binding”; as for DEGGTSAD, “no binding”. In the case of DTGTSAAF it was “no binding”; in that of STGEADAS, “no binding”; in that of YAEESDWV, “no binding”. As for ATGGAAGD, the entry is “no binding”.

VGGTSDGA: the antigen binding call is “no binding”. On to FAGRGSSD, for which the antigen binding call is reported as “no binding”. As to VKTKGVVD, the antigen binding call is on record as “no binding”. Consider FKGRGAAD, for which the antigen binding call is recorded as “binds”. As for FKGRGSAD, the entry is “binds”; as for FAGRGSAD, “binds”; as for VAGRGVGD, “no binding”. FTGRGSAD: the antigen binding call is reported as “no binding”. Regarding VKGRGVVD, the antigen binding call is listed as “binds”. In the case of VAGGDDAV it was “no binding”. In the case of FAEGAAGD it was “no binding”. With VGGTSSLD, the antigen binding call is “no binding”. As for DKRKGVSD chain 1 S88F, the entry is “no binding”; as for ATGRADGV, “no binding”; as for FRGRGSAD, “binds”.

For AAGRSDLV chain 1 R67H, the antigen binding call is “no binding”.

As to FAGRSDWV chain 1 R67H, the antigen binding call is on record as “no binding”.

For SETTDAGD, the antigen binding call was “no binding”. In the case of YRTRDSVA, the antigen binding call is “binds”. As for YRTRDSLD, the entry is “binds”; as for FRTRDAGD, “binds”; as for SEGGDAGD, “no binding”.

Regarding SRTRDAGD, the antigen binding call is “binds”. As for FRTRDVGF, the entry is “no binding”; as for YTTRDDSD, “no binding”; as for STEASYLS, “no binding”. As for VGRATVGS, the entry is “no binding”. In the case of FTRRSSLF chain 1 V111I it was “no binding”; in that of FRGRDFLD, “no binding”. As for FRTRDSLD, the antigen binding call is “binds”. As for FTTRDDSD, the entry is “no binding”; as for YRTRDSVD, “binds”; as for FRTRDALD, “binds”. In the case of SARKGDVA it was “no binding”; in that of VTGTGDVY, “no binding”; in that of STGGDDGF, “no binding”. As for YAGGDDAV, the entry is “no binding”; as for DTKAADGV, “no binding”; as for YREGDASD, “no binding”. For the variant YRGKDASD, the antigen binding call was “binds”. In the case of YRAGAASD it was “binds”. As for YRAGSASD, the entry is “binds”. In the case of DRAGDASD it was “no binding”. Take AARADDAA: the antigen binding call was “no binding”. In the case of SEARSDAA it was “no binding”; in that of YAGEGFGV, “no binding”; in that of VKAGGSLY, “binds”. In the case of VTERGSLD it was “no binding”; in that of VKKTGDLY, “no binding”; in that of VRERGAWD, “binds”. For VKAGGDVY, the antigen binding call is “no binding”.

For the variant VRERGASD, the antigen binding call is recorded as “binds”. As for VRERGSWD, the entry is “binds”; as for VGGTSSSA, “no binding”. In the case of AGGTSYSV it was “no binding”; in that of SARADSGV, “no binding”; in that of VTGGDYAV, “no binding”. In the case of DEGTGAVA it was “no binding”; in that of VRKGGSVY, “no binding”. As to VRERGSLY, the antigen binding call was “binds”. As for YRARGSWD, the entry is “binds”.

With SEARSSSD, the antigen binding call is “no binding”. In the case of YRRGGSWD it was “binds”. Consider YRARSSWD, for which the antigen binding call is on record as “binds”. YRARSSSD: the antigen binding call was “binds”.

Source of the values: the emibetuzumab library of Makowski et al. (2022).
